Assay outcomes (PubChem)
MBNL1-CUG inh – blocks human MBNL1 binding to CUG repeat RNA. Q9NR56. TR-FRET MBNL1-His/biotin-(CUG)12 binding, 665/545 ratio. Potency, µM (highest dose often 57.5 µM), most hits filed as inhibitors. 280,000 tested, 0.036% active. AID 2675; active = well fitted inhibition curve with a large enough effect in the signal ratio, with a control signal flat, not every such curve was filed as active; inconclusive = small, poorly fitted or top-dose-only effect, or effect the other way, or a change in a side signal; inactive = no such curve, though single readings can be large or run the other way; the % refers to the signal ratio
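TR-FRET readout: Ex 340 nm, 665/545 nm emission ratio, normalized to buffer-only (basal) and MBNL1-(CUG)12 controls. Complex of MBNL1-His with Biotin-(CUG)12, compounds 92 nM–58 uM, incubated 60 min at room temperature.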
PLK1 PBD block – blocks phosphopeptide binding to human PLK1 polo-box domain; Plk1 PBD binding of FITC phosphopeptide, fluorescence polarization; Potency, µM, hits mostly inhibitors; P53350; 360,000 tested, 2.8% active; note: series mostly up to about 57 µM; nearly all actives have a fitted effect of over 65% in size
VDR inhibitor – inhibitors of human vitamin D receptor; VDR-SRC2-3 peptide fluorescence polarization, 2 h; Potency, µM, most hits filed as inhibitors; 400,000 tested, 0.93% active; P11473
Target sequence (P11473 whole entry, looked up): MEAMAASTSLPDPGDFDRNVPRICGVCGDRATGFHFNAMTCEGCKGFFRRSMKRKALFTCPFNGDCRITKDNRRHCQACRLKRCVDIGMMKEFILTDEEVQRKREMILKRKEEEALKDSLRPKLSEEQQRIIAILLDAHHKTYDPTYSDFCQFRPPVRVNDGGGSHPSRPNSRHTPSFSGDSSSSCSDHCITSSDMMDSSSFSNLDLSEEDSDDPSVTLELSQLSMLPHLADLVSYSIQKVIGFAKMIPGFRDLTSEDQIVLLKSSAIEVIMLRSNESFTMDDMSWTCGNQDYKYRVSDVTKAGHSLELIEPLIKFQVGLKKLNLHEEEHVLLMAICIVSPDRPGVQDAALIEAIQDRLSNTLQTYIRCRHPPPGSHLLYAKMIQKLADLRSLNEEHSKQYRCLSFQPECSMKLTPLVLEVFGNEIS
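After 23 nl compound addition and a short centrifugation, plates sat for 2 hours at ambient temperature; polarization of fluorescence then indicated loss of VDR binding to peptide SRC2-3.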
KCNH2 WT inh – blocks the wildtype human KCNH2 potassium channel. 340,000 tested, 0.37% active. AID 720551. activity change, % at 1.84 µM. U2OS, BacMam KCNH2, thallium flux FluxOr; stronger effect = lower value;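 active = maximum activity change below -70%; inconclusive = maximum activity change between -70% and -50%; inactive = maximum activity change above -50%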
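U2OS cells transduced with wild-type KCNH2 virus are loaded with FluxOr dye for 45 min, and thallium flux is measured in kinetic reads before and after stimulation buffer. Rate constants are normalized to DMSO controls.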
KCNH2 3.1 inh – blocks the human KCNH2 3.1 channel isoform; U2OS KCNH2 3.1, thallium flux FluxOr; stronger effect = lower value; activity change, % (tested at about 1.8 µM); 340,000 tested, 0.95% active;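 active = maximum activity change below -70%; inconclusive = maximum activity change from -70% to -50%; inactive = maximum activity change above -50%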;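 note: thallium influx rate constant from kinetic fluorescence after stimulation buffer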
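U2OS cells transduced with KCNH2 3.1 mutant virus (1.77 x 10^8 /mL, 4 h), plated overnight at 37 C, loaded 45 min with FluxOr dye plus Red40 quencher. Thallium flux rate constant from kinetic reads after stimulation buffer, normalised to controls.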
CBFb RUNX1 block – blocks binding between human CBF-beta and RUNX1; AlphaScreen CBFb-His/RUNX1-biotin binding, biochemical; Potency, µM (doses to about 59.8 µM), actives largely listed as inhibitors; 230,000 tested, under 10 active
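Read-out: AlphaScreen. Format: His-CBF-beta with biotinylated RUNX1 (30 nM each) preincubated 20 min, compound 15 min, Ni-chelate plus streptavidin beads 90 min; room temperature throughout.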
Hits are given with their value; n = inactive; u = inconclusive; x = no result shown; ! = a repeat was not active. The list is not random: actives were taken first. Their share in the collection is about 3.8%. Unless noted, calls come from the whole dose curve; as a rule, active = well fitted curve in the direction sought with a large enough effect; inconclusive = small, poorly fitted or top-dose-only effect, or another doubt; inactive = no such curve, though single readings can be large; an effect the other way counts as inactive or inconclusive.

SMILES	MBNL1-CUG inh	PLK1 PBD block	VDR inhibitor	KCNH2 WT inh	KCNH2 3.1 inh	CBFb RUNX1 block
O=C(O)CSc1nc2ccccc2[nH]1	n	26.7µM	u	n	n	n
CC1CCN(c2ccc(-c3nc(-c4ccccc4)no3)cc2[N+](=O)[O-])CC1	x	x	n	x	x	x
O=C(OCc1nc2scc(-c3ccccc3)c2c(=O)[nH]1)c1ccco1	x	n	n	n	n	x
COc1ccc(-c2nnc(SCc3ccccc3F)o2)cc1OC	n	n	n	n	n	u
CCCCN(CCCC)CCNC(=O)c1cn(C)c2ccc(S(=O)(=O)N3CCOCC3)cc2c1=O	x	x	n	x	x	x
COc1ccc(NC(=O)CSc2nc(=O)n(CCN3CCOCC3)c3c2CCCC3)c(OC)c1	x	n	n	n	-120	x
CC/C=C\C/C=C\C/C=C\CCCCCCCCCC(=O)O	x	x	n	x	x	n
COCCN1CSC(=S)N(Cc2ccco2)C1	n	17µM	89µM	n	n	n
Nc1c(C(=O)O)ccc2c1C(=O)c1ccccc1C2=O	u	n	n	n	n	n
CN(C)C(=O)c1ccc(NC(=O)Cn2nnnc2-c2ccccc2F)cc1	x	x	n	x	x	x
Cc1ccc(S(=O)(=O)N2CCC(C(=O)NNC(=O)c3ccccc3)CC2)cc1	n	n	n	n	-115	n
O=C(O)c1ccccc1NC(c1ccccc1)c1ccc2cccnc2c1O (stereo unspecified)	x	0.6µM	35µM	n	n	x
CCOC(=O)c1ccc(N/C(=N\S(=O)(=O)c2ccccc2C)c2ccccc2)cc1	n	n	n	n	n	n
COc1ccc(/C=N/NC(=O)c2ccccc2OCc2ccccc2)c(OC)c1	n	n	n	n	n	n
N#Cc1ccc(C[C@H](C(=O)O)N2C(=O)c3ccc(C(=O)O)cc3C2=O)cc1	x	x	x	x	x	n
CCN(CC)CCCNC(=O)CCC(=O)NNc1nc2ccccc2c2nc(C)nn12	n	n	79.4µM!	n	n	n
O=C(O)[C@H]1O[C@@H](Oc2ccc3ccc(=O)oc3c2)[C@H](O)[C@@H](O)[C@@H]1O	x	x	n	x	x	n
C=CCn1c(=O)c2ccccc2n2c(SCC(=O)c3ccccc3)nnc12	n	24µM	n	n	n	n
COc1ccc(Nc2cc(C(=O)NCCCN3CCOCC3)c3ccccc3n2)cc1	n	n	n	n	n	x
CC1CCCN(CCC(=O)c2ccccc2)C1 (stereo unspecified)	x	13µM	n	n	n	x
Cc1c(C(=O)Nc2nonc2-c2ccc(F)cc2)oc2ccc(F)cc12	n	30µM	u	n	n	x
CC(C)n1cnc(S(=O)(=O)N2CCCC(C(=O)NCc3ccccc3Cl)C2)c1 (stereo unspecified)	x	x	n	x	x	x
Cc1cn(C)c(CC(=O)Nc2cccc(C#N)c2)c1C(=O)O	x	x	n	x	x	x
Cc1cccc(OCC(O)CN2C(C)(C)CC(O)CC2(C)C)c1 (stereo unspecified)	n	9.5µM	n	n	n	n
CC1C(=O)N(Cc2cn(CCC3OCCO3)nn2)CCS(=O)(=O)N1Cc1ccc(-c2ccncc2)cc1 (stereo unspecified)	x	n	x	n	n	x
SMILES	MBNL1-CUG inh	PLK1 PBD block	VDR inhibitor	KCNH2 WT inh	KCNH2 3.1 inh	CBFb RUNX1 block
Nc1cccc(Cl)c1N1CCOCC1	n	27µM	n	n	n	n
CC(NC(=O)CCc1ccccc1)c1ccc2c(c1)OCO2 (stereo unspecified)	n	n	n	-142.4	n	x
COc1ccc(OC)c(C(=O)c2c(N)c(-c3nc(-c4ccc(C)c(C)c4)cs3)c3ccccn23)c1	x	x	n	x	x	x
CC(=O)N1CCCc2cc(S(=O)(=O)NCc3ccc(OC(C)C)cc3)ccc21	x	x	n	x	x	x
O=C(O)CN1C(=O)/C(=C/c2ccc(N3CCCCC3)o2)SC1=S	u	n	u	n	n	n
Nc1nc2c(ncn2-c2ccccc2)c(=O)[nH]1	x	n	n	n	n	x
O=c1cc(C(F)(F)F)nc(SCc2cccc3ccccc23)[nH]1	n	29.9µM	n	n	n	x
Cc1ccccc1C1CC(=O)Oc2ccc(O)cc21 (stereo unspecified)	x	x	u	x	x	n
Cn1c(=Nc2ccc(N3CCOCC3)cc2)ccc2ccccc21	u	n	n	n	n	n
O=C(CC(c1cccs1)N1Cc2ccccc2C1=O)Nc1ccccc1 (stereo unspecified)	x	x	n	x	x	x
O=C(NNc1ccccc1)Nc1cc(Cl)ccc1Cl	x	n	40µM	n	n	x
Cc1nn2c(=O)cc(CSc3ccccc3NC(=O)c3ccccc3)nc2s1	n	n	n	n	n	x
CCN1CCN(Cc2nc3cc(NC(=O)c4cc(OC)c(OC)c(OC)c4)ccc3n2CC)CC1	x	x	n	x	x	x
CCc1cc(=O)[nH]c(SCc2cccc3ccccc23)n1	n	n	n	n	-109.7	x
O=C1/C(=C\c2cccs2)CCC/C1=C/c1cccs1	x	x	40µM	x	x	x
CC(C)(C)c1ccc(C(=O)NCCN2CCOCC2)cc1	x	n	n	n	n	x
O=C(CSc1nnc(COc2ccccc2)o1)NCCc1ccccc1	n	2.7µM	u	n	n	n
CC(=O)Nc1ccc(SCC(Cc2ccccc2)N2CCN(CCc3ccccc3)CCC2=O)cc1 (stereo unspecified)	x	x	u	x	x	n
Cc1cccc(NC(=O)Cn2nnc(-c3ccc(CN4CCCC4)cc3)n2)c1C	n	n	n	n	n	n
CCOC(=O)Cc1csc(N/C(=N/S(=O)(=O)c2cc(Br)ccc2OCC)c2ccccc2)n1	n	n	n	-261	-170	n
C/C(=N\Nc1nc2ccccc2c(=O)n1O)c1ccco1	n	21.2µM	n	n	n	x
N#Cc1ccc(/C=C/C(=O)c2ccccc2)cc1	n	n	14.1µM	n	n	n
Cc1cc(NC(=O)CCC(=O)N(c2ccccc2)C(C(=O)NC2CCCC2)c2cccs2)no1 (stereo unspecified)	n	n	n	n	-185.7	n
COc1ccc(CCNC(=O)COc2ccc([N+](=O)[O-])cc2)cc1	n	18.9µM	28.2µM	n	n	n
O=C(Nc1nc(-c2ccccn2)cs1)c1ccccc1-n1cnnn1	x	3.8µM	u	n	n	n
Cc1ccccc1NC(=O)CCN1CCN(C/C=C/c2ccccc2)CC1	n	n	n	n	-84.8	n
CN1CCn2cnc(C(=O)NCc3ccccc3)c2C1=O	x	n	x	n	n	x
CCCS(=O)(=O)N1CCC(C(=O)NCCOC)CC1	x	x	n	x	x	x
N#C/C(=C\c1ccc(-c2ccccc2[N+](=O)[O-])o1)C(=O)N1CCOCC1	u	n	n	n	-79.3	n
